IEC-6 cytotox: cytotoxicity in IEC-6 intestinal epithelial cells, primary screen, cytotoxicity control for KLF5 inhibitor project, cell-based, luminescence | IEC-6 cytotoxicity, luminescence viability | inhibition, % at 5 µM | hit rate 0.78% among 290,000 | AID 1825, 2009; in the data active = inhibition above about 22%;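 also: 0% = plate median of test compound wells and 100% = cytotoxic reference compound wells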
KLF5 inh: KLF5 expression inhibitors, primary screen, DLD-1 cells, luminescence. AID 1700, 2009. DLD-1 KLF5 promoter-luciferase reporter. inhibition, % at 5 µM. hit rate 0.23% among 290,000;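 active = inhibition above a per-plate limit of that plate's mean compound inhibition plus 3 SD, cut at about 60% in these data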;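 also: 0% = DMSO wells and 100% = LY294002 at 200 µM; higher means less KLF5 promoter-driven luciferase light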
Ba/F3 V617F tox: reduced viability of JAK2V617F-dependent Ba/F3 cells, primary screen, JAK2V617F inhibitor project, cell-based, Ba/F3 EpoR-JAK2V617F, luminescence; ATP luminescence; hit rate 1.1% among 220,000; AID 1446, 2008; inhibition, % at 5.6 µM;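 active = inhibition above the campaign mean plus 3 SD over all tested compounds, cut at about 24% in these data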;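 also: cytokine-independent growth of Ba/F3 cells driven by EpoR plus mutant JAK2; 0% = DMSO-treated cells and 100% = JAK inhibitor I control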
BaF3 parental: parental Ba/F3 cell viability inhibition, counter-screen for JAK2V617F inhibitor project, murine pro-B, CellTiter-Glo luminescence. CellTiter-Glo ATP luminescence. inhibition, % at 5.6 µM. hit rate 1.1% among 220,000. AID 1486, 2009;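 active = inhibition above a per-campaign cutoff, the mean inhibition of all tested compounds plus 3 SD, cut at about 27% in these data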;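 also: 0% = DMSO wells and 100% = JAK Inhibitor I control wells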
APP transl inh: inhibitors of APP translation via 5'UTR reporter, primary screen, APP 5'UTR luciferase, SH-SY5Y cells; SH-SY5Y APP 5'UTR-luciferase reporter, luminescence; inhibition, % at 2 µM; hit rate 0.82% among 190,000;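 active = inhibition above a set limit, derived from the sample mean plus 3 SD, cut at about 45% in these data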
* = called active by the depositor; . = not tested or not shown. Sampled rows, rich in hits. Any-hit rate of the full collection: about 1.9%.

SMILES	IEC-6 cytotox	KLF5 inh	Ba/F3 V617F tox	BaF3 parental	APP transl inh
Cc1ccc(C(=O)N2CCCC(Nc3cccc(F)c3)C2)cc1N1CCNC1=O (centres undefined)	0.8	-4.7	.	.	.
Cc1cccc(C)c1NC(=O)NCc1ccco1	-1.9	-9.9	-0.5	1.3	.
O=C(Nc1cccc(S(=O)(=O)N2CCCCC2)c1)c1ccc([N+](=O)[O-])o1	11.4	4.6	0.8	-3.7	45.0*
C/C(=N\NC(=O)c1nnn(-c2nonc2N)c1-c1ccc2c(c1)OCO2)c1ccccc1	-11.6	-23.0	.	.	.
CCN(CC)c1ccc(/C=C2/SC(=O)N(C(C)C)C2=O)o1	-0.1	9.6	5.0	7.9	92.0*
CC(C)(C)Nc1nc(Cl)nc(NCCN2CCOCC2)n1	6.1	-0.1	-0.4	0.3	.
CCCNC(=O)NS(=O)(=O)c1ccc(Cl)cc1	-0.1	-13.2	-2.9	4.6	-13.8
CC(=O)n1cc(Nc2ccccc2C(=O)O)c2ccccc21	2.6	-5.0	-2.3	1.4	-7.3
S=C(Nc1ccccc1)N1CCCCC1	-0.5	-21.8	0.3	1.2	0.6
O=C(NCc1cccnc1)c1ccc(NC(=O)c2ccco2)cc1	3.8	-39.1	-3.6	1.6	0.1
CC(NS(=O)(=O)c1cccc(S(=O)(=O)c2ccccc2)c1)C(=O)O (centres undefined)	-4.4	-11.1	-1.4	30.9*	-6.6
O=C(Nc1ncc(Cc2ccc(SC(F)F)cc2)s1)c1ccc(OC(F)F)cc1	4.8	0.2	-3.5	2.6	94.2*
CC1CCN(c2nc3ccc(C(=O)O)cc3s2)CC1	-2.9	61.5	-1.4	2.6	45.6*
CCN(CC)S(=O)(=O)c1ccc(Oc2ccc(S(=O)(=O)N(CC)CC)cc2)cc1	-1.1	-18.1	33.2*	40.3*	-0.2
CCOc1ccc(-c2cc(C(=O)N3CCN(C)CC3)c3ccccc3n2)cc1	-1.9	-54.4	0.6	6.9	-36.8
Cc1ccc(NC2=CC(=O)C(=O)c3ccccc32)cc1	2.3	-56.6	3.8	9.5	-30.4
O=C(NNC(=O)c1cccs1)c1ccc(Br)o1	-1.5	0.8	-1.9	3.4	-4.2
Cc1ccc(O)c(NC(=O)CCC2CCCCC2)c1	-1.7	-104.7	72.8*	58.2*	-63.8
CC(=O)Nc1ccc(S(=O)(=O)N(C)CCOCc2ccccc2)cc1	3.4	4.0	5.8	42.8*	2.3
CCOC(=O)c1ccc2c(c1)n(CC)c(C)[n+]2CC	6.6	-1.5	20.1	36.5*	5.1
COc1cc(/C=N/Nc2nc(N3CCCC3)nc(N3CCCC3)n2)ccc1O	2.9	-8.2	-0.2	2.5	0.5
COc1cccc(CNC(=O)CCCn2ccc3cc(S(=O)(=O)N4CCCC4)ccc32)c1	-2.6	-12.3	.	.	.
COc1ccc(C(=S)N2CCN(c3cccc(Cl)c3)CC2)c(OC)c1	53.6*	39.7	71.2*	40.8*	83.6*
CC(=O)Nc1ccc(NS(=O)(=O)c2ccc(-c3cnc(C4CC4)o3)cc2)cc1	4.9	-13.2	.	.	.
Cc1nc(-c2ccccc2)cn(O)c1=O	6.2	5.1	2.3	79.4*	-0.8
SMILES	IEC-6 cytotox	KLF5 inh	Ba/F3 V617F tox	BaF3 parental	APP transl inh
CCC(=O)Nc1ccc(Cl)c(NC(=O)c2ccc([N+](=O)[O-])cc2)c1	-1.5	-3.1	0.1	7.7	17.4
CC(C)C(=O)N1CCN(c2ccc(NC(=O)c3ccc([N+](=O)[O-])o3)cc2Cl)CC1	5.5	-13.7	10.1	-8.7	96.1*
COc1cc(/C=C/c2ccc3cccc(O)c3n2)cc(Br)c1OC	-0.9	-62.8	.	.	.
Cn1cc(C(=O)NCCN2CCN(c3cccc(Cl)c3)CC2)c2c3ccccc3n(C)c2c1=O	-3.1	1.1	-1.5	3.9	13.1
C/C(=N\NC(=O)CSCc1ccccc1Cl)c1cc(O)ccc1O	-1.7	-3.2	16.1	-3.2	54.1*
COc1cc(C(=O)O/N=C2\C=CC(=O)C(C)=C2)cc(OC)c1OC	-1.9	-17.3	49.4*	32.0*	-0.4
S=C(Nc1ccccc1)N1CCCN1c1ccccc1	0.2	-35.8	24.1*	30.5*	.
COc1cc2cc(/C=C/C(=O)c3ccco3)c(Cl)nc2cc1OC	-1.9	-27.1	2.4	4.6	50.1*
CCNC(=O)N1c2ccc(OCC)cc2C(C)=CC1(C)C	1.4	3.5	-0.4	3.4	2.3
O=C1c2ccccc2C(=O)c2[nH]cnc21	5.2	-29.8	-1.9	6.0	.
Oc1c(CN2CCCCC2)cc(Br)c2cccnc12	-6.1	41.0	44.1*	27.1*	66.9*
Cc1ccccc1NC(=S)N(CCc1c(C)[nH]c2ccc(F)cc12)Cc1cccnc1	-4.6	-17.9	-1.2	8.5	10.3
COC(=O)c1ccc(Cn2nc(C)c(Cl)c2C)o1	4.7	-10.3	-4.7	-2.9	-9.6
CCOC(=O)c1cnc2ccc(OCC)cc2c1NCc1cccnc1	6.0	-26.9	16.3	0.2	-9.3
Cc1nc(=O)c(-c2ccccc2)c(C)n1Cc1ccccc1	-7.6	-15.9	-3.6	4.4	47.5*
N#Cc1nc(COc2ccc(F)cc2)oc1N1CCC(Cc2ccccc2)CC1	0.9	-42.1	-2.0	-0.9	66.0*
COC1=C(Nc2ccc(OC)cc2)C(=O)c2ccccc2C1=O	-7.3	-25.5	-1.0	5.0	-11.2
COc1ccc(Nc2nc(C(=O)N3CCc4cc(OC)c(OC)cc4C3)cs2)cc1	2.7	-4.3	5.5	0.3	.
CCC(=O)Nc1ccc(NC(=S)Nc2ccccc2)cc1	-2.4	-17.7	-2.4	57.7*	-10.8
CCN1C/C(=C/c2cccc([N+](=O)[O-])c2)C(=O)/C(=C/c2cccc([N+](=O)[O-])c2)C1	-6.7	1.1	-0.1	5.0	94.1*
Cc1noc(/C=C/N(C)C)c1S(=O)(=O)N(C)CC(=O)N1CCc2ccccc21	0.9	-19.5	-1.5	1.9	-9.9
CCS(=O)(=O)N1Cc2ccccc2CC1C(=O)Nc1cccc(C)c1 (centres undefined)	0.5	-41.4	2.7	37.6*	-8.1
O=C(Nc1cccnc1)c1ccc(-c2ccccc2)cc1	8.7	1.6	0.8	3.0	-109.9
CC1c2cc3c(cc2CCN1CC(=O)Nc1ccccc1)OCCCO3 (centres undefined)	5.5	9.9	.	.	.
CCCCCc1ccc(OCCOCCn2c[n+](C)c3ccccc32)c(CCCCC)c1	15.9	8.5	100.8*	81.5*	28.9
CCN(CC)CCNC(=O)c1ccc(Cl)c(S(=O)(=O)Nc2ccc(Cl)cc2)c1	0.9	-10.3	2.1	7.2	59.9*
CCC1S/C(=C(\C#N)C(=O)NCc2ccco2)N(c2ccc(F)cc2)C1=O (centres undefined)	-7.9	-21.1	4.2	32.8*	-9.6
CCc1cc2c(=O)n(Cc3ccco3)c(SCc3c(C)noc3C)nc2s1	9.1	0.2	5.0	3.4	50.3*
C=CCNC(=S)N(CC)c1cccc2ccccc12	6.9	-17.0	34.3*	35.6*	-3.6

Screens: PubChem, several laboratories
